From PubChem BioAssay (EPA / NIEHS)
Some structures have more than one record in an assay (separate samples or runs), and their calls can disagree. Activity calls are given as the source filed them. Rule for the calls: active = hit-call score of the fitted dose curve at least 0.9, where 1 is the maximum; inactive = score below 0.9.

Experiment: ATG_TCF_b_cat_CIS: Attagene CIS-FACTORIAL HepG2 Assay for human T-Cell-Factor with beta-catenin (TCF/b-cat) (AID 2282965)
Details: HepG2 TCF/beta-catenin cis-reporter transcription, actives raise or lower the signal
Description: ATG_CIS is a cell-based, multiplexed-readout assay that uses HepG2, a human liver cell line, with measurements taken at 24 hours after chemical dosing in a 24-well plate.ATG_TCF_b_cat_CIS is one of 52 assay component(s) measured or calculated from the ATG_CIS assay. It is designed to make measurements of mRNA induction, a form of inducible reporter, as detected with fluorescence intensity signals by Reverse transcription polymerase chain reaction (RT-PCR) and Capillary electrophoresis technology.Data from the assay component ATG_TCF_b_cat_CIS was analyzed into 1 assay endpoint. This assay endpoint, ATG_TCF_b_cat_CIS, was analyzed with bidirectional fitting relative to DMSO as the negative control and baseline of activity. Using a type of inducible reporter, measures of mRNA for gain or loss-of-signal activity can be used to understand the reporter gene at the transcription factor-level as they relate to the gene TCF7 and TCF7L2 and LEF1 and TCF7L1. Furthermore, this assay endpoint can be referred to as a primary readout, because this assay has produced multiple assay endpoints where this one serves a reporter gene function. To generalize the intended target to other relatable targets, this assay endpoint is annotated to the dna binding intended target family, where the subfamily is HMG box protein.
Human liver HepG2 cells are transiently transfected with multiple reporter transcription units (MRTUs) in 6-well plates using FuGene 6 reagent (Roche; 3 ml FuGene/1 mg DNA). The MRTU constructs are regulated by a cis-regulating element (promoter). […] A major difference between the CIS and TRANS system is that in CIS activities of endogenous TFs are measured, whereas the TRANS assay evaluates changes in activities of exogenous, chimeric NR-Gal4 proteins. […] At the end of 24 hour incubation, total RNA was isolated using TriZol reagent (Invitrogen). The isolated RNA is then reverse-transcribed using oligo(dT) primer and Mo-MLV reverse transcriptase (Invitrogen) with DNAse I (Ambion) treatment for 30 min. The one-tenth of the produced cDNA was amplified by PCR using Taq DNA polymerase (Invitrogen) and two reporter sequence-specific primers. The PCR products were fluorescently labeled by primer extension with 6-arboxyfluorescein (6-FAM) 5'-labeled reporter sequence-specific primer (2 min at 95 C, 20 s at 68 C and 10 min at 72 C) and these products were digested with 5U of HpaI (New England Biolabs) for 2h at 37 C. The fragments were purified using Qiaquick PCR columns (Qiagen), analyzed on an ABI 3130xL genetic analyzer (Applied Biosystems) with peak positions identified by using a set of X-rhodamine (ROX)-labeled MapMarker1000 molecular weight standards (BioVentures). The raw capillary electrophoresis data was processed using Attagraph software (Attagene).

| Structure (SMILES) | outcome | AC50 |
| --- | --- | --- |
| CC(=O)c1ccccc1 | inactive |  |
| CCCCCCCC/C=C\CCCCCCCC(=O)OC[C@@H](O)[C@H]1OC[C@H](O)[C@H]1O | inactive |  |
| c1ccc2cc3ccccc3cc2c1 | inactive |  |
| O=S1(=O)CCCO1 | inactive |  |
| CC[C@H](C)C(=O)O[C@H]1C[C@H](O)C=C2C=C[C@H](C)[C@H](CC[C@@H](O)C[C@@H](O)CC(=O)O)[C@H]21 | inactive |  |
| c1ccc2c(c1)-c1cccc3c1c-2cc1ccccc13 | inactive |  |
| CCc1cccc(CC)c1N | inactive |  |
| CCCCCCOC(=O)CC(CC(=O)OCCCCCC)(OC(=O)CCC)C(=O)OCCCCCC | inactive |  |
| Cc1cccc(O)c1C | inactive |  |
| CCn1nc(C)c2c1C(=O)NCC(c1ccc(O)cc1)=N2 | inactive |  |
| CCCCN1C(=O)[C@@H]([C@H](O)C2CCCCC2)NC(=O)C12CCN(Cc1ccc(Oc3ccc(C(=O)O)cc3)cc1)CC2 |  | 52.5 µM (active) |
| OCCOCCOCCO | inactive |  |
| COc1cc2c(c(OC)c1OC)-c1ccc(OC)c(=O)cc1[C@@H](NC(C)=O)CC2 |  | 0.348 µM (active) |
| O=S(=O)(O)CCC(F)(F)C(F)(F)C(F)(F)C(F)(F)C(F)(F)C(F)(F)F | inactive |  |
| CCCCCCCCCC | inactive |  |
| CCCCCCCC1CCC(=O)O1 (stereo not given) | inactive |  |
| Cc1ccc(S(=O)(=O)NC(=O)NN2CCCCCC2)cc1 | inactive |  |
| c1ccc2ncccc2c1 | inactive |  |
| C[C@@H](Oc1ccc(CNC(=O)c2cccnc2Oc2ccc3c(c2)OCO3)c(F)c1)C(=O)O | inactive |  |

| Structure (SMILES) | outcome | AC50 |
| --- | --- | --- |
| OC(Cn1cncn1)(Cn1cncn1)c1ccc(F)cc1F | inactive |  |
| OCCNCCO | inactive |  |
| NC(=O)NN=Cc1ccc([N+](=O)[O-])o1 | inactive |  |
| FC(F)=C(F)C(F)(F)C(F)(F)C(F)(F)C(F)(F)C(F)(F)C(F)(F)F | inactive | 234 µM (active) |
| Cc1nccn1-c1ccc(Sc2cccc(C3(C(N)=O)CCOCC3)c2)cc1 |  | 6.41 µM (active) |
| Nc1ccn([C@@H]2O[C@H](CO)[C@@H](O)[C@@H]2O)c(=O)n1 | inactive |  |
| CCCOc1ccc(S(=O)(=O)N2CCN(CC)CC2)cc1-c1nc2c(CC)n(Cc3ccccn3)nc2c(=O)[nH]1 |  | 89.8 µM (active) |
| OC[C@H]1O[C@@](CO)(O[C@H]2O[C@H](CO)[C@@H](O)[C@H](O)[C@H]2O)[C@@H](O)[C@@H]1O | inactive |  |
| c1ccc(C(O[C@@H]2CCCN(CCc3ccc4c(c3)OCO4)C2)c2ccccc2)cc1 | inactive |  |
| FC(F)(F)C(F)(F)C(F)(F)C(F)(F)C(F)(F)C(F)(F)I | inactive |  |
| OCCC(F)(F)C(F)(F)C(F)(F)C(F)(F)F | inactive |  |
| COCc1nnc(-c2ccc[n+]([O-])c2)n1-c1c(Cl)c(Cl)cc2[nH]c(=O)c(=O)[nH]c12 | inactive |  |
| COc1cc(C(C)C)c2c(c1)S(=O)(=O)N(COc1cc(=O)n3cccc(OCCN4CCCCC4)c3n1)C2=O |  | 4.04 µM (active) |
| FC(F)C(F)(F)COCC1CO1 (stereo not given) | inactive |  |
| C=CN1CCCC1=O | inactive |  |
| C[C@]12C=CC(=O)C=C1CC[C@H]1[C@@H]3C[C@@H](O)[C@](O)(C(=O)CO)[C@@]3(C)C[C@H](O)[C@@]12F | inactive |  |
| CCCCCCCCCCCCCCO | inactive |  |
| NC(N)=O | inactive |  |
| OC(O)(C(F)C(O)(O)C(F)(F)F)C(F)(F)F | inactive | 3.07 µM (active) |
